# Laboratory results taken from PubChem BioAssay (NCI).
# About 83,000 compounds went through this panel and 20% of them were active in at least one assay; those are over-represented in the sample as a whole.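 Single-dose data. Exposure time 48 hours. Values below 10 considered active.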 A number with no mark means an inactive call. Calls of active or inactive are those of the source.
# Tested on: HL-60(TB) leukemia
# Experiment: NCI-60 one-dose screen, 48 h (100 = growth as untreated, 0 = no growth, -100 = all killed)
# Conditions: 10 µM unless noted
row,Compound,growth
1,CCCCOc1nc2c(C)cccc2cc1-c1cc(-c2ccc(Cl)cc2)nc(-c2ccc(Cl)cc2)c1,98.8%
2,NC(=O)c1ccc[n+](CC(=O)N2CCN(c3cc4c(cc3F)c(=O)c(C(=O)O)cn4C3CC3)CC2)c1,106%
3,COc1ccc(-c2cnc3ccnn3c2-c2cc(OC)c(OC)c(OC)c2)cc1,-22% (active)
4,O=C1c2ccccc2C(=O)c2c1ccc(C(Br)Br)c2[N+](=O)[O-],-37.9% (active)
5,Cc1ccc2c(c1)C(C)Cc1c(Cl)ncnc1N2C (stereo not given),17.3%
6,Clc1ccc(Nc2ccnc(N3CCN(c4ccnc5cc(Cl)ccc45)CC3)n2)cc1,72.1%
7,O=C1OC(Oc2ccccc2)(c2ccccc2)c2ccccc21 (stereo not given),83.8%
8,CC(C)N(CCNc1nc(C(Cl)(Cl)Cl)nc2cc(Cl)ccc12)C(C)C,-0.349% (active)
9,CCN(CC)CCn1c2ccc(O)cc2c2sc3cc(O)ccc3c(=O)c21,38%
10,C[C@H]1[C@@H]2[C@H]3CC[C@@H]4[C@@]5(C)Cc6c([nH]c7ccccc67)C(C)(C)[C@@H]5CC[C@@]4(C)[C@]3(C)CC[C@]23CO[C@]1(C)[C@@H](C(=O)/C=C/c1ccccn1)C3,72.4%
11,CCN(CC)c1nc(SCC(=O)Nc2nc3ccc(C)cc3s2)nc(-c2ccccc2)c1C#N,96.5%
12,CN(CCc1ccccc1)C(=S)N(C(=O)c1ccc([N+](=O)[O-])cc1)c1ccc(Cl)cc1,45%
13,CC(C)(C)C(=O)OCOP(=O)(OCOC(=O)C(C)(C)C)C1CC(O)N(O)C1=O (stereo not given),13.1%
14,Cc1nc2sc(C(=O)Nc3ccccc3)c(N)c2cc1C(=O)c1ccc(C(F)(F)F)cc1,99.3%
15,O=C1OC(c2ccc(-c3ccccc3)cc2)=C/C1=C/c1c2ccccc2cc2ccccc12,51%
16,COc1cc(-c2nc3occn3c2-c2ccnc(NCCCNS(=O)(=O)c3ccccc3)n2)ccc1F,39.6%
17,CCc1nn(Cc2ccccc2)c2nc(C)c(CCc3ccccc3)c(Cl)c12,82.7%
18,FC(F)(F)c1cccc(-c2nnn(Cc3cc(-c4cccc(Cl)c4)no3)n2)c1,108%
19,c1ccc(Nc2nc3c(s2)CCc2c[nH]cc2-3)nc1,2.15% (active)
20,COc1cc(C2CC(c3ccccc3)=NN2C(C)=O)cc(OC)c1OC (stereo not given),14.2%

row,Compound,growth
1,c1c[nH]c(CNC2CCCCC2)c1,263%
2,O=C(O)C(C(=O)O)c1cccc2ccccc12,98.6%
3,S=C1CC(=S)NC(=S)N1,131%
4,Fc1cnccc1-c1nc2ccc3[nH]ncc3c2c2c1CCCC2,16.9%
5,COc1ccc2nc(NC(=O)c3cccnc3Nc3ccc(S(N)(=O)=O)cc3)sc2c1,54.5%
6,C#CCn1cnc2cnc(Nc3cccc(NC(=O)CCl)c3)nc21,-7.95% [6.25 µM] (active)
7,COC(=O)c1ccc(Cn2cnc3c(N)ncnc32)cc1,67.6%
8,O=c1n(CC2CO2)c(=O)n(CC2CO2)c(=O)n1CC1CO1 (stereo not given),20.4%
9,O=C1C(N2CCOCC2)=Cc2cccc3cccc1c23,-26% (active)
10,O=c1onc(-c2ccccc2)c2ccccc12,86.8%
11,O=c1c2cc(Br)cc(Br)c2nc(-c2ccc(Cl)cc2)n1/N=C/c1cccc(F)c1,71%
12,O=C1C=CC2(O)OC/C(=C\c3ccccc3)C(O)=C2C1=O (stereo not given),4.63% (active)
13,CC1(C)CC(=O)c2c(nn(-c3ccc(Br)cc3)c2-c2cn(-c3ccccc3)nc2-c2cccnc2)C1,92.1%
14,COc1ccc(/C=C2\CS(=O)(=O)C/C(=C\c3ccc(OC)cc3)C2=O)cc1,-29.8% (active)
15,COc1cc(-c2cc(/C=C3\C(=O)Nc4cc(Cl)ccc43)[nH]n2)cc(OC)c1OC,-34.9% (active)
16,C1=C(c2ccccc2)c2ccccc2C1,95.1%
17,COc1ccc(/C=C(\C#N)c2cc3ccccc3n2C)cc1,0.415% (active)
18,CCCCCc1ccnc(CC(=O)c2ccc(OC)cc2)c1,110%
19,COc1ccc(NC(=S)N/N=C/c2ccccc2SSCCC(=O)OC[C@H]2O[C@H](O)[C@H](O)[C@@H](O)[C@@H]2O)cc1,75.1%
20,CC(C)(C)c1ccc(N2CSC(=S)N(c3ccc(C(C)(C)C)cc3)C2)cc1,92.7%
